This is a sample that favours compounds with a hit; in the whole collection about 5.5% have one here.
ELG1 repair inh – ELG1-dependent DNA repair inhibition. HEK293T ELG1-luciferase reporter, luminescence, 16 h; DNA damage induced by 5-fluorouridine. Potency, µM (top dose mostly 46.1 µM), without a hit: at the highest dose activity change, negative = inhibition, hits mostly inhibitors. 2.3% of 330,000 active. AID 504467; also: potency is read from the fitted curve at half-maximal effect; nearly all actives have a fitted effect of over 55% in size
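DMSO vehicle served as the neutral condition. Each well held 2,000 cells given 5-fluorouridine plus compound; after 16 hr at 37 °C/5% CO2, ONE-Glo was added and luciferase measured 30 min later.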
Coupling enz – counter-screen for Giardia aldolase inhibitors: coupling enzyme system. 0.67% of 290,000 active. activity change, negative = inhibition, % at 58.2 µM, hits read low. coupling enzyme system counterscreen, AmpLite Red fluorescence. AID 2472; in the data active = activity change below about -30%
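Final compound at 57.5 uM, incubated 10 min at RT with coupling enzyme reagent (glyceraldehyde-3-phosphate), then 20 min with substrate and AmpLite Red detection. Fluorescence read at 525/598 nm; tests interference with the coupling assay, not aldolase inhibition.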
Sfp PPTase inh – inhibitors of Bacillus subtilis Sfp phosphopantetheinyl transferase; Potency, µM, for inactives: largest response in the series, negative = inhibition, usual class: inhibitors; Biochemical Sfp PPTase activity, qHTS; 3.5% of 310,000 active; Q9F4F7; AID 1490;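 also: the enzyme is Sfp with the accession as filed and its product quenches rhodamine fluorescence; potency is read from the fitted curve at half-maximal effect; 0% = enzyme reaction without inhibitor and -100% = no enzyme wells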
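After 15 min at room temperature with compound, 15 nM Sfp received 5 uM rhodamine-CoA plus 12.5 uM BHQ-2-ybbR (50 mM Hepes pH 7.6, 10 mM MgCl2). Rate came from the fluorescence difference over 30 min, ex 525/em 598 nm.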
Giardia kill – kills Giardia lamblia. 0.15% of 340,000 active. Giardia lamblia trophozoite viability. activity change, % at 7.66 µM, hits read low. AID 540267; in the data active = activity change below about -80%; inconclusive = between about -30% and that limit;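 also: parasites exposed to compound for two days anaerobically before the ATP read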
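Trophozoites 100 cells/well + cpd; 48 hrs, 37 deg C, anaerobic. ATPLite 1-Step added, 15-30 min RT, luminescence read (ATP-based viability).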
An asterisk follows results filed as active; ? = inconclusive; · = no result shown. Unless noted, calls follow the shape of the dose curve; as a rule, active = well fitted curve in the direction sought with a large enough effect; inconclusive = small, poorly fitted or top-dose-only effect, or another doubt; inactive = no such curve, though single readings can be large; an effect the other way counts as inactive or inconclusive. Unless noted, % is scaled to controls: 0 for no effect and ±100 for the full control effect.

SMILES | ELG1 repair inh | Coupling enz | Sfp PPTase inh | Giardia kill
Clc1ccc(-c2nc(NCCCN3CCOCC3)c3ccccc3n2)cc1 | 23µM* | -3 | -5% | -20
COC(=O)c1ccc2nc(NC(=O)CN3C(=O)CCC3=O)sc2c1 | 30% | 12 | 28µM* | -16
CCc1noc(C)c1C(=O)N1CCCSC1=Nc1ccccc1Cl | 0% | · | · | -8
CCCCNS(=O)(=O)c1ccc2nc(SCC(=O)c3ccccc3OC)[nH]c2c1 | 21µM* | 3 | 15% | 9
O=C(c1ccc(NS(=O)(=O)c2ccc3c(c2)OCCO3)cc1)N1CCCCC1 | 23µM* | 2 | 17% | -12
COc1ccc(C2/C=C\CN(CC(C)C)C(Cc3ccccc3)C(=O)N2Cc2ccc(F)cc2)cc1 (stereo not given) | · | -4 | 4% | 18
C=CCNC(=S)Nc1ccc2nsnc2c1 | ? | -23 | 10% | 6
O=C(NCCCN1CCOCC1)C1CCN(S(=O)(=O)c2ccccc2)CC1 | 5% | · | · | -16
COc1cc(/C=C2/C(=O)N(c3ccc(C(=O)O)cc3)N=C2C)cc(OC)c1O | -5% | -20 | 40µM* | -20
CCN=C(N/N=C/c1ccc([N+](=O)[O-])cc1)SC | 16% | -6 | 79µM* | 8
O=C(N/N=C/c1ccccn1)c1ccc([N+](=O)[O-])cc1Cl | ? | 1 | 50µM* | 4
O=C(/C=C/c1c(F)cccc1Cl)N1CCc2ccccc2C1 | ? | 0 | 4% | 12
C[C@@H]1CN([C@@H](C)CO)C(=O)c2cc(NS(=O)(=O)c3ccc(Cl)cc3)ccc2O[C@H]1CN(C)Cc1ccncc1 | -2% | · | · | -3
C/C(CCc1ccc2c(c1)OCO2)=N\N=C(/N)SC1CC(=O)N(c2ccc(Cl)cc2)C1=O (stereo not given) | -1% | 0 | 56µM* | -6
COC(=O)Oc1ccccc1C(=O)O | · | 1 | 10% | ·
Cc1nnc(SCC2=C(C(=O)O)N3C(=O)C(NC(=O)c4cccc(F)c4F)C3SC2)s1 (stereo not given) | 9% | 0 | 56µM* | -14
CCCCCCCCOc1ccccc1C(=O)Nc1ccc(C(=O)OCC[N+](C)(CC)CC)cc1 | · | · | 40µM* | ·
Cc1[nH]c2ccc3c(ncn3CCC#N)c2c1C | -1% | -36* | -7% | -25
O=C(N/N=C/c1cc([N+](=O)[O-])ccc1O)C1CC1 | 18µM* | -1 | 23% | -23
CCc1nnc(NC(=O)c2ccncc2)s1 | ? | 2 | 8% | 5
N#CC1=C(S)N(c2ccccc2)C(c2ccc(-c3ccccc3Cl)o2)NC1=O (stereo not given) | 17% | 6 | 40µM* | -1
CC1(OC(=O)C2CCCC2)C(=O)C=C2C=C(c3ccsc3)N(CCCCO)C=C2C1=O (stereo not given) | 15% | -37* | -11% | -1
Cc1ccc(/C=c2\sc3n(c2=O)CN(c2ccc(Br)cc2)CN=3)o1 | 5% | -27 | 10µM* | 0
CCNc1nc(NCC)n2c(SCC(=O)Nc3ccc(C)c(C)c3)nnc2n1 | -1% | · | · | ?
CC(=O)c1c(C(C)=O)c(C)n(-c2ccc(O)cc2)c1C | · | 3 | 11% | 19
SMILES | ELG1 repair inh | Coupling enz | Sfp PPTase inh | Giardia kill
Oc1ccc(Br)cc1-c1nc2cnccn2c1NC1CCCC1 | 23µM* | -1 | -4% | -18
Cc1cccc(NS(=O)(=O)c2cccc(C(=O)N3CCCC(C(F)(F)F)C3)c2)c1 (stereo not given) | -3% | · | · | -1
CCCn1c(C)nc2c(NC(C)CCCN(CC)CC)nc(C)nc21 (stereo not given) | · | 2 | 18% | ·
COc1ccc(-c2cc(C(F)(F)F)n3nc(C(=O)N4CCCCC4)cc3n2)cc1 | -4% | 0 | -22% | -15
CCOC(=O)c1ccc(NC(=O)c2cccc3c2C(=O)N(CC2CCCO2)C3)cc1 (stereo not given) | ? | -1 | -31% | 5
Cc1cc2nnc(SCC(=O)Nc3cc(S(=O)(=O)N4CCOCC4)ccc3Cl)n2c2ccccc12 | 18µM* | 2 | -8% | -5
CC(=O)N(CCP(=O)(c1ccccc1)c1ccccc1)Cc1ccco1 | 12% | 2 | 5% | 21
CCCN1C(=O)c2ccc(C(=O)NCc3ccco3)cc2C1=O | -10% | 6 | 45µM* | 11
COc1ccc(NC(=O)COC(=O)c2cc3c(s2)CCC3)cc1 | 12% | · | · | -23
COc1ccc(OC)c(CCNC(=O)C2CCN(c3ncnc4c3nc3n4CCCCC3)CC2)c1 | ? | · | 0% | -16
O=c1[nH]cc(C#Cc2ccccc2)c2ncncc12 | · | · | · | 16
CCc1ccc(-c2nc(CS(=O)CC(=O)NC3CCCCCC3)c(C)o2)cc1 (stereo not given) | 3% | · | 50µM* | 2
O=S(=O)(c1ccc(NC(=S)N2CCN(c3ccc(O)cc3)CC2)cc1)N1CCOCC1 | 8.2µM* | 0 | -18% | -4

Screens: PubChem, National Center for Advancing Translational Sciences (NCATS)
